This note sets out measurements from PubChem BioAssay (NCATS).

Values joined by “and” are separate entries in the source; they are usually repeats but may differ in a detail not shown here. Equal entries are not always repeated. Results filed as inconclusive are left out. A number with no mark means an inactive call. Active and inactive are the calls of the source. Calls come from the whole dose curve; as a rule, active = well fitted inhibition curve with a large enough effect; inconclusive = small, poorly fitted or top-dose-only effect; inactive = no such curve, though single readings can be large or run the other way.
Potency is the fitted concentration of half-maximal effect.

The nature of this assay: Confirmatory screen NINDS Rhodamine qHTS for Zika virus inhibitors (AID 1347161). Note: nearly all actives have a fitted effect of over 60% in size. Conditions: purified enzyme assay, Rhodamine110 substrate fluorescence, 15 min; series mostly up to 114 µM; activity change, negative = inhibition: at the top concentration. The source says:
Avindra Nath, Ph.D., National Institute of Neurological Disorders and Stroke (NINDS), Bethesda, MD
Radhakrishnan Padmanabhan, Ph.D., Georgetown University (GU), Washington D.C.
Zika Virus causes congenital defects, including microcephaly and is associated with Guillain-Barre syndrome, eningoencephalitis and myelitis in infected adult. […] Using a target-based approach, we hope to establish a screening paradigm to uncover novel, cell-active NS2B-NS3 protease (Zika Virus) specific inhibitors from NCATS' collection of small molecules using qHTS.
Four assay panel was created to identify potential Zika Virus inhibitors. Namely, (1) GU unlinked NS2B-NS3 AMC tagged protease qHTS, (2) GU unlinked NS2B-NS3 Rhodamine tagged protease qHTS, (3) NINDS linked NS2B-NS3 AMC tagged protease qHTS, (4) NINDS linked NS2B-NS3 Rhodamine tagged protease qHTS. Active compounds were re-acquired and re-screened to confirm inhibition. Inhibitors were further screened against various confirmatory and counterscreens in dose response format.
Early Translation Branch (ETB)
National Center for Advancing Translational Sciences (NCATS), Rockville, MD
National Institute of Health (NIH), Bethesda, Maryland
For the linked assay, Nath lab (NINDS) provided the purified linked NS2B-NS3 protease which is consists of hydrophilic domain of NS2B linked to the NS3 protease domain by a flexible (-[…]-) linker. Control compound aprotinin is obtained from Thermo Scientific (#78432; Waltham, Massachusetts). Rhodamine110 substrate ([N-Cbz]-Nle-Lys-Arg-Arg-Rhod110-Arg-Arg-Lys-Nle-[N-Cbz]) was purchased from either Genscript or Bachem.
1536-well Protease (Rhodamine110 Substrate) Assay:
Briefly, 3 microL of enzyme (25 nM final concentration), in assay buffer (10 mM Tris-HCl pH 8.0 with 0.01% Tween 20) were dispensed into a 1,536-well solid-bottom black plate (Greiner Bio One, Monroe, NC). Twenty-three nL of compounds (final concentration range 7.28 nM to 114 microM) or control Aprotinin (final concentration range 3.47 nM to 114 microM) were transferred via Wako Pin-tool (Wako Automation, Richmond, VA). Samples were incubated (room temperature, protected from light) for 15 minutes followed by a 1 microL Rhodamine110 substrate addition (1.5 microM final concentration). Plates were then immediately read on a ViewLux High-throughput CCD imager (PerkinElmer, Waltham, MA) equipped with FITC fluorescence optics (480(20) nm excitation, 540(25) nm emission), then incubated (room temperature, protected from light) for 15 minutes (~15% conversion). The change in fluorescence intensity over the 15-minute reaction period was normalized against no-inhibitor and no-enzyme controls and the resulting percent inhibition data were fitted to a 4-parameter Hill equation. Aprotinin was used as intraplate control.
Regarding `COc1ccccc1-c1cccc(-c2c(O)c3cc(C#N)c(Cl)cc3[nH]c2=O)c1`, the Potency is 27.8 µM (active).
As for `Cc1[nH]c(=O)c(C#N)cc1-c1ccc2nccn2c1`, the “activity change, negative = inhibition” value is -18%.
Same read-out and setting: then `CN1CCN(CCCN2c3ccccc3Sc3ccc(C(F)(F)F)cc32)CC1`, with 536%.
For `O=c1n(CCCN2CCN(c3cccc(Cl)c3)CC2)nc2ccccn12`, the “activity change, negative = inhibition” value was -26.3%.
As to `COCC(=O)NCC=Cc1ccc2ncnc(Nc3ccc(Oc4ccc(C)nc4)c(C)c3)c2c1`, the “activity change, negative = inhibition” value was -12.8%.
Consider `Cc1cc2c(C(C)C)c(O)c(O)c(C=O)c2c(O)c1-c1c(C)cc2c(C(C)C)c(O)c(O)c(C=O)c2c1O`, for which the Potency was 2 µM (active).
Consider `Cc1[nH]c(=O)c(C#N)cc1-c1ccncc1`, for which the “activity change, negative = inhibition” value was -12.8%.
Consider `CCn1cc(C(=O)O)c(=O)c2cc(F)c(N3CCNC(C)C3)c(F)c21` (stereo not drawn), for which the Potency entry was “inactive”.
`CCCc1nc2c(C)cc(-c3nc4ccccc4n3C)cc2n1Cc1ccc(-c2ccccc2C(=O)O)cc1`: the Potency is 13.9 µM (active).
On the same count and under the same terms, then `COc1cc2c(cc1OC)CN(CCc1ccc(NC(=O)c3cccc4c(=O)c5cccc(OC)c5[nH]c34)cc1)CC2`, with 55.5 µM (active); and `CC(C)c1onc(-c2c(Cl)cccc2Cl)c1COc1ccc(/C=C/c2cccc(C(=O)O)c2)c(Cl)c1`, with 2.47 µM (active); and `Cc1cc(SCc2sc(-c3ccc(C(F)(F)F)cc3)nc2C)ccc1OCC(=O)O`, with 2.78 µM (active) and 3.12 µM (active).
With `CCN(CC)CCCC(C)Nc1ccnc2cc(Cl)ccc12` (stereo not drawn), the “activity change, negative = inhibition” value is -20.3%.
